Data reported in PubChem BioAssay AID1499 (Sanford-Burnham Center for Chemical Genomics, 2009).
Hit rate of the full screen: of about 93,000 compounds, about 65 (0.07%) were called active. Many of the other results were omitted from the sample, so actives are more common in it than they were. Values without a mark were called inactive.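 Rule for the calls: active = 10 µM primary screen giving 50% or more activity, confirmed by 40% or more on retest at that dose; inactive = the rest.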

molecular target: Integrin beta-2 (Homo sapiens) + Integrin alpha-M (Homo sapiens) (UniProt P05107+P11215); assay: agonists of integrin CD11b/CD18-fibrinogen binding – K562 cells, luminescence, primary screen (AID 1499); conditions: K562 CD11b/CD18 adhesion to fibrinogen, ATPlite luminescence; at 10 µM; hits give high values
Sequence (P05107 whole entry, looked up, other chains not shown): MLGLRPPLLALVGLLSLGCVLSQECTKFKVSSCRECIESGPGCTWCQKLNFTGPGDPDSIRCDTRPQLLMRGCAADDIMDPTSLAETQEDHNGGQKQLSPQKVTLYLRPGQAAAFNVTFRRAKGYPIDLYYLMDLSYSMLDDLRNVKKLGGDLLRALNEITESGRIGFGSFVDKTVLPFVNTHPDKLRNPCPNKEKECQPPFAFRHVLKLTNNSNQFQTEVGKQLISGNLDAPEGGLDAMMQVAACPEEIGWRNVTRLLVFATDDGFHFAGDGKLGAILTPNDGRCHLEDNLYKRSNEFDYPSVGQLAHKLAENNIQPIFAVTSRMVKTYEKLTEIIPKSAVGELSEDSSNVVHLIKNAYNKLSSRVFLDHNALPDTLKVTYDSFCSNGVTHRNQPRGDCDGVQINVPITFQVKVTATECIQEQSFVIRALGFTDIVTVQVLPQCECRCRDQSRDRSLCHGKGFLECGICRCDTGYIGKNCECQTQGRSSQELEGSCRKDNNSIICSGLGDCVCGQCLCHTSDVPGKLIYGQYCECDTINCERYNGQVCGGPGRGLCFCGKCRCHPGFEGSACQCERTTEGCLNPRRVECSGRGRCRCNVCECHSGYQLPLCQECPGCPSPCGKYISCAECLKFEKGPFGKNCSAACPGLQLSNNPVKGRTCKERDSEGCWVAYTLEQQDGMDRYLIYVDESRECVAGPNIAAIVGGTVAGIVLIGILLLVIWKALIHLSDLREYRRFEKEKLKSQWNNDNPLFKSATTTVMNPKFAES

Structure (SMILES) | activation [%]
N#CCOc1ccc(C2=NO[C@@H]3[C@@H]4C[C@@H]([C@H]5C(=O)N(c6ccc7c(c6)OCO7)C(=O)[C@@H]45)[C@H]23)cc1 | 0.6
Cc1cccc2cc(CN(Cc3cccs3)C(=S)NCc3ccco3)c(=O)[nH]c12 | 3.8
Cc1ccc(NC(=O)NC(=O)CSc2nnc(-c3ccc(OC(F)F)cc3)n2N)c(C)c1 | -3.1
C=CCSc1nc2ccccc2[nH]1 | 6.8
O=C(Nc1nnc(C2COc3ccccc3O2)o1)c1ccc(F)cc1 (stereo unspecified) | 3
Cc1ccc(-c2csc(NC(=O)c3cccs3)n2)cc1 | 3.8
COc1ccc(OCC(O)CNC(=O)Nc2ccc(Cl)cc2)cc1 (stereo unspecified) | 7.7
Cc1ccc(-n2c(C)cc(C(=O)CSc3nnc4ccccn34)c2C)cc1 | -2.4
COc1cccc(NC(=O)C(Sc2nc3ccccc3c(=O)n2CC(C)C)c2ccccc2)c1 (stereo unspecified) | 1
CCCN(CCC)c1c([N+](=O)[O-])c(=O)oc2ccccc12 | 2.9
CCc1c(C)sc(NC(=O)/C=C/c2ccc3c(c2)OCO3)c1C(=O)OC | 9.1
O=C(NNC(=S)Nc1ccc(Br)cc1Cl)c1ccco1 | -7.7
Cc1c(C(=O)NCCCc2ccccc2)cccc1[N+](=O)[O-] | -3.8
CC(=O)c1ccc(NC(=O)Nc2ccc([N+](=O)[O-])cc2C)cc1 | -2.3
Cc1ccc(NC(=S)N2CCN(c3ncccn3)CC2)cc1C | -7.7
Cc1nn(C)c(Oc2ccccc2)c1CCNS(=O)(=O)c1ccc(F)cc1 | 4.8
CCCn1c(C)cc(/C=C(\C#N)C(=O)OCC(=O)Nc2cc(OC)c(OC)c(OC)c2)c1C | 3
O=C(Nc1ccccc1F)c1ccccc1-c1ccccc1 | 0.5
N#CC1(NC(=O)COc2ccc3oc4ccccc4c3c2)CCCCC1 | 10.2
Cc1ccc(OCC(=O)Nc2ccccc2Sc2ccc(Cl)cc2)c([N+](=O)[O-])n1 | -1
CC(Sc1nc2cc(Cl)ccc2s1)C(=O)Nc1ccc2c(c1)OCO2 (stereo unspecified) | 0.6
CCOC(=O)c1oc2c(CN3CCN(C)CC3)c(O)ccc2c(=O)c1-c1ccc(Br)cc1 | 2
COc1ccc([N+](=O)[O-])cc1NC(=O)c1ccc(N(Cc2ccccc2C)S(C)(=O)=O)cc1 | 0.6

Structure (SMILES) | activation [%]
COc1ccc([N+](=O)[O-])cc1NC(=O)C(C)OC(=O)C1c2ccccc2Oc2ccccc21 (stereo unspecified) | -2.2
CC(C)[C@H](NC(=O)c1ccc(F)cc1)C(=O)OCC(=O)NC(=O)c1cccn1C | 25.8
CCCC(=O)Nc1cccc(NC(=S)NC(=O)C(C)Oc2ccc(Cl)cc2Cl)c1 (stereo unspecified) | -4.3
Clc1cccc(N=C2NN=C(c3ccc4c(c3)OCCO4)CS2)c1 | 4.8
COc1ccc(C2Nc3ccccc3C(=O)N2c2ccc(F)cc2)cc1Cn1nnc2ccccc21 (stereo unspecified) | -1.9
CCN(CC)S(=O)(=O)c1ccc(C)c(NC(=O)COc2ccc(Br)cc2Cl)c1 | -2.8
OC(COCC1COc2ccccc2O1)CN1CCN(c2ccc(F)cc2)CC1 (stereo unspecified) | 4.1
COc1cc(OC)c(C(=O)OC(C)C(=O)Nc2cc(C(F)(F)F)ccc2Cl)cc1OC (stereo unspecified) | 4.1
COC(=O)Cc1ccc(NC(=S)NCc2ccccc2)cc1 | 1.6
COc1ccc(C2c3c(C)nn(-c4ccccc4)c3NC(=O)N2c2ccccc2)cc1 (stereo unspecified) | -1.5
CCc1nnc(NC(=O)C2CC(=O)N(c3ccc4c(c3)OCCO4)C2)s1 (stereo unspecified) | 5
Cc1c(Cl)cccc1NC(=O)CC1SC(=NCC2CCCO2)NC1=O (stereo unspecified) | 2.9
CCOc1ccc(NC(=S)NC(=O)/C=C/c2ccc(OC)cc2)c([N+](=O)[O-])c1 | 34.7
N#Cc1c(-c2ccc(F)cc2)cc(C2CC2)nc1SCC(=O)c1cccs1 | 12.6
Cc1cccc(CC(=O)N2CCN=C2SCc2ccc([N+](=O)[O-])cc2)c1 | 5.7
COc1ccc(NS(=O)(=O)c2ccc(NC(=O)c3ccc(N(C)S(C)(=O)=O)cc3)cc2)cc1 | -3.8
CSCCC(NC(=O)c1cc([N+](=O)[O-])cc([N+](=O)[O-])c1)c1nc2ccccc2[nH]1 (stereo unspecified) | 22
CCCn1c(SCC(=O)Nc2ccc(C)c(S(=O)(=O)N3CCOCC3)c2)n[nH]c1=O | -1.4
COc1ccc(Br)cc1CN(C)CC(=O)Nc1cc([N+](=O)[O-])ccc1OC | -0.1
COc1ccc(-c2csc(NC(=O)COC(=O)Cc3ccc(Cl)cc3Cl)n2)cc1 | -1.1
Brc1ccc(-c2csc(N/N=C/c3ccc4c(c3)OCO4)n2)cc1 | 18.4
CCCCNC(=O)CSc1nc2ccc(NC(=O)CSc3nnc(N)s3)cc2s1 | -3.6
O=C(Nc1nnc(SCc2ccccc2Cl)s1)c1cccc([N+](=O)[O-])c1 | -9.7

Structure (SMILES) | activation [%]
Cc1cccc(NC(=S)Nc2ccc3cn[nH]c3c2)c1 | 0.1
COC(=O)c1ccc(NC(=O)CSc2nncc3ccc(OC)c(OC)c23)cc1 | 3
Cc1nc(-c2ccc(NC(=O)c3cccs3)cc2)cs1 | -4.6
COc1ccc(Nc2nc(N)nc(CSC(=S)N3CCC(C)CC3)n2)cc1 | 2.4
COC(=O)c1ccc(OCC(O)CN(CCO)CC(O)Cn2ccc3ccccc32)cc1 (stereo unspecified) | 8.9
O=C(NCC1CCCO1)/C(=C/c1ccc(Cl)cc1)NC(=O)c1ccccc1 (stereo unspecified) | 0.2
COc1ccc(/C(N)=N/OC(=O)Cc2ccccc2)cc1 | -3.3
O=C(NC(=S)Nc1ccc(NC(=O)c2cccs2)cc1)c1ccc([N+](=O)[O-])cc1 | 55.8
Cc1c(Br)c([N+](=O)[O-])nn1CC(=O)Nc1sc2c(c1C(=O)OC(C)C)CCC(C)C2 (stereo unspecified) | 10.3
Cc1cc(Br)ccc1SCC(=O)OCC(=O)NCc1ccc2c(c1)OCO2 | 4.5
COc1cc(Cl)c(C)cc1NC(=O)COC(=O)c1cc(SC)ccc1Cl | 0.1
CCCCC(O)(CCCC)C(=O)NN(C(=O)CCl)c1ccccc1 | 3.4
COc1ccc(C(CC(=O)Nc2ccc(C)cc2)NC(=O)C(F)(F)F)cc1 (stereo unspecified) | -0.4
Cc1nnc(SCC(=O)N2CCOCC2)[nH]c1=O | -6.4
COc1ccc(CCNC(=O)CSc2nc(-c3ccc(OC)c(OC)c3)ccc2C#N)cc1 | 8.9
COc1cc(C(=O)NCc2nnc(SCC(=O)Nc3nc4ccc(C)cc4s3)o2)cc(OC)c1OC | 10.4
Cc1cc([N+](=O)[O-])ccc1NC(=O)C1CCCO1 (stereo unspecified) | 1.8
Cc1cccc(-n2c(C)cc(/C=N/NC(N)=S)c2C)c1 | -1.9
CCN(C(=O)COC(=O)c1c(NC(C)=O)sc(C)c1C)C1CCS(=O)(=O)C1 (stereo unspecified) | 0.3
COc1ccc(NS(=O)(=O)c2ccc(NC(=S)NC(=O)/C=C/c3ccc(C)cc3)cc2)nn1 | 3.8
CCS(=O)(=O)Nc1cccc(-c2cc(-c3ccccc3)c3cc(C)ccc3n2)c1 | -5.6
CCOc1ccc2c(=O)c(-c3ccc4c(c3)OCCCO4)c(C)oc2c1 | 3
O=C(CSc1nc2ccccc2c(=O)n1CCCO)N1CCc2ccccc21 | 2.1

Structure (SMILES) | activation [%]
CCOC(=O)C1CCN(c2ccc(C(=O)O)cc2[N+](=O)[O-])CC1 | -3.3
CC(=O)N1CCN(CC(=O)Nc2ccc(SC(F)F)cc2)CC1 | 2.9
CC(C)N1C(=O)N(c2ccccc2)C(C)(O)CC1(C)C (stereo unspecified) | 3.2
O=C(Nc1ccccc1)/C(=C/c1ccc([N+](=O)[O-])cc1)NC(=O)c1ccccc1 | 29.4
COc1ccc(-c2csc(NC(=O)CCCc3cccs3)n2)cc1 | -1.8
CCOC(=O)c1c(NC(=S)Nc2ccccc2C)sc2c1CCC2 | 2.8
COc1ccccc1OCCC(=O)OCC(=O)NCc1ccccc1 | 3.3
CCn1c2ccccc2c2cc(NC(=O)COC(=O)c3ccccc3Br)ccc21 | 0.6
C/C(=N\NS(=O)(=O)c1ccc(Cl)cc1)c1ccc(NC(=O)c2ccco2)cc1 | -2.4
CCOc1ccc(/C=N/OCC(=O)NCc2cccs2)cc1 | -0.5
Cc1ccc(S(=O)(=O)Nc2nc(C)cc(N/N=C/c3ccc(O)cc3)n2)cc1 | 13.5
Cc1ccc(NC(=O)CN(C)Cc2ccc(F)cc2)c([N+](=O)[O-])c1 | -1
Cc1ccc(C)c(NC(=S)NCC(c2cccnc2)N2CCOCC2)c1 (stereo unspecified) | 5
O=C(Nc1cc(C(F)(F)F)ccc1Cl)C(=O)N1CCCCC1 | 10.3
O=C(/C=C/c1ccccc1)Nc1nnc(SCC(=O)c2ccc3ccccc3c2)s1 | 59.6
CCOC(=O)c1cnc2ccc(F)cc2c1Nc1ccc2c(c1)OCCO2 | 4.3
COc1cccc(N(C(=O)C2COc3ccccc3O2)C(C(=O)NC2CCCCC2)c2ccc(O)cc2)c1 (stereo unspecified) | -0.8
CC(C)C(=O)Nc1ccc2c3c(cccc13)CC2 | -4.8
Cc1cc(C(=O)CSc2nc(N)cc(=O)[nH]2)c(C)n1-c1cccc(F)c1 | 16.6
CCCc1c(C)nc2c(Br)cccc2c1Cl | 2.4
OCC(CO)(CO)NCc1ccc(-c2ccccc2)cc1 | 4.4
COCCCNC(=O)Cn1cc(/C=C(\C#N)C(=O)N2CCN(c3ccccc3)CC2)c2ccccc21 | 0
